Bioassay records as filed in PubChem.
Hits are enriched below; roughly 31% of the tested compounds scored in any of these assays.
CYP2C9 inh: blockers of cytochrome P450 2C9 activity – biochemical, luminescence, ADME assay, primary screen | P11712 | CYP2C9 Supersomes, luciferin-H conversion | inhibition, % at 5 µM | actives 20% (n = 96,000) | AID 777, 2007;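 active means blocking of liver enzyme CYP2C9 beyond about 50% at 5 µM, limit read from the data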
Target sequence (P11712 whole entry, looked up): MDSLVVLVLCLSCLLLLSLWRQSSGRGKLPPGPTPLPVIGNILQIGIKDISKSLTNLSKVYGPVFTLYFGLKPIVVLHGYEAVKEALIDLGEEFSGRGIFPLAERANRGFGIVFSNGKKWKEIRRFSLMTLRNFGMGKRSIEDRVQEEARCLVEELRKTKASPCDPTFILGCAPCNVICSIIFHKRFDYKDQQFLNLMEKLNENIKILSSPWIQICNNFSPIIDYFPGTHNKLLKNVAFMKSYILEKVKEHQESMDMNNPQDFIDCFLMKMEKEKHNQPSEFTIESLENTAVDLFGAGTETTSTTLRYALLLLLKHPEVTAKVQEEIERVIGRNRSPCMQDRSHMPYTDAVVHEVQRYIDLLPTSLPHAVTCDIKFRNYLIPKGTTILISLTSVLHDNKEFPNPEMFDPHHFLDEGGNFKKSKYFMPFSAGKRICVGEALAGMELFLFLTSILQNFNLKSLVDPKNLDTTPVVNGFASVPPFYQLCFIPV
CYP2C19 act: human CYP2C19 activators, primary screen, biochemical, luminescence. 96,000 tested, under 10 active. Cytochrome P450 2C19 (Homo sapiens), P33261. activation factor at 5 µM. recombinant CYP2C19, luciferin-H EGE luminescence; active compounds read high; 0 = fully inhibited enzyme, 1 = untreated enzyme;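 active means activation factor of at least 2 at 5 µM in the primary screen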
CYP2C19 inhib: blockers of cytochrome P450 2C19 activity – biochemical, luminescence, ADME assay, primary screen; P33261; CYP2C19 Supersomes, luciferin-H EGE luminescence, 30 min; inhibition, % at 5 µM; actives 21% (n = 96,000);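 active means CYP2C19 inhibition above a set limit at 5 µM in the primary screen, cut at about 50% in these data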
CYP2C9 activ: human CYP2C9 activators, primary screen, biochemical, luminescence; Cytochrome P450 2C9 (Homo sapiens), P11712; recombinant CYP2C9, luciferin-H conversion; active compounds read high; factor 1 = untreated enzyme, 0 = blocked; activation factor at 5 µM; actives 1.4% (n = 96,000); AID 1024, 2008;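 active means activation factor of 2 or more for CYP2C9 at a 5 µM dose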
PLAP act: PLAP enzyme activators, biochemical, luminescence, HTS; purified PLAP enzyme, luminescent substrate read-out; active compounds read high; activation fold at 20 µM; actives 1.2% (n = 96,000); AID 696, 2007; in the data active means activation fold above about 2
Numbers stand for hits; - = inactive; . = no result shown.

SMILES | CYP2C9 inh | CYP2C19 act | CYP2C19 inhib | CYP2C9 activ | PLAP act
Cc1ccc(S(=O)(=O)c2c(C)cc(C)nc2Cl)c(C)c1 | - | - | 100 | - | -
Cc1ccc(S(=O)(=O)N(C)c2ccc(N)cc2)cc1 | - | - | 94 | 2.2 | -
COc1ccccc1Cn1c(=O)c2ccccc2n2c(SCc3csc(C)n3)nnc12 | - | - | 57.0 | - | -
O=C(O)CCC(=O)N1CCN(c2ccc(C(=O)c3ccc(F)cc3)cc2)CC1 | - | - | - | - | -
CCOC(=O)C1=C(Cc2ccc(C)cc2)C(=O)c2ccccc2C1=O | 61 | - | 74 | - | -
Cc1ccc(C(=O)NC(=S)Nc2cc(C(F)(F)F)ccc2Cl)cc1 | - | - | - | - | -
CCOC(=O)C1CN(S(=O)(=O)c2ccc(OC)cc2)c2cc(CC(=O)OC)ccc2O1 (stereo not drawn) | - | - | 93 | - | -
COc1ccc(C(=O)O)cc1Nc1cc(C)nc2ncnn12 | - | - | - | - | -
Cc1cc(C(=O)Nc2sc(C)c(-c3ccc(F)cc3)c2C(N)=O)no1 | - | - | - | - | -
C=CCc1cccc(Cl)c1OCCON1C(=O)CCC1=O | - | - | 55.1 | - | -
CCN(CC(=O)NC(c1ccccc1)c1ccccc1)Cc1nc2ccccc2c(=O)[nH]1 | - | - | 64.7 | - | .
O=C1c2ccccc2C(=O)N1OCc1ccccc1 | - | - | 56.3 | - | -
CC(C)C(=O)Nc1nnc(CCN2CCOCC2)s1 | - | - | - | - | -
O=C(COc1ccccc1Cl)NCc1ccncc1 | 78 | - | 94 | - | -
OC(Cn1cncn1)c1ccc(Cl)cc1Cl (stereo not drawn) | 56 | - | 98 | - | -
O=C(Cc1coc(-c2ccc(F)cc2)n1)NC1CCCCC1 | 60 | - | 51 | - | -
CCOc1cccc(OCCCCn2ccnc2)c1 | 89 | - | 99 | - | -
COc1ccc(CCNc2oc(-c3ccc(OC)c(OC)c3)nc2C#N)cc1 | 53 | - | 52 | - | -
Cc1nn(-c2ccccn2)c2c1C(c1ccccn1)C1=C(CCCC1=O)N2 (stereo not drawn) | - | - | - | - | -
Cc1ccc(S(=O)(=O)N(C)c2ccc(C(=O)N3CCC(C(N)=O)CC3)cc2)cc1 | - | - | - | - | -
CCOC(=O)C1=C(C)N(c2ccccc2)C(=O)C1CC(=O)O (stereo not drawn) | - | - | 53 | - | -
CCN(CC(=O)NC(=O)NC1CCCCC1)Cc1nc2ccccc2c(=O)[nH]1 | - | - | - | - | .
CCN(C1CCCCC1)S(=O)(=O)c1ccc(OC)c(C)c1 | - | - | 75 | 2.1 | -
O=C(Nc1ccccc1)ON=C1c2ccccc2-c2ccccc21 | 72.0 | - | - | - | -
O=C(Cc1coc(-c2ccc(F)cc2)n1)N1CCOCC1 | 52 | - | 50 | - | -
SMILES | CYP2C9 inh | CYP2C19 act | CYP2C19 inhib | CYP2C9 activ | PLAP act
CCN(CC)c1ccc(NC(=O)C2CCCN(S(=O)(=O)c3cnc[nH]3)C2)c(C)c1 (stereo not drawn) | - | - | - | - | -
Cc1cc(NC(=O)CSc2nnc(Cc3ccccc3)o2)no1 | - | - | - | - | -
COc1ccc(S(=O)(=O)NCCCCNS(=O)(=O)c2ccc(OC)cc2)cc1 | - | - | - | - | -
CC1CCN(C(=O)CNC(=O)Cn2ccc3ccccc3c2=O)CC1 | - | - | - | - | -
COc1ccc(CCNC(=O)c2c[nH]c3ccccc3c2=O)cc1OC | - | - | 50 | - | -
O=C(CN1CCN(c2ccccn2)CC1)Nc1ccc(Cl)c(C(F)(F)F)c1 | - | - | - | - | -
Cc1coc2c1c(C)cc1oc(=O)c(Cc3ccccc3)c(C)c12 | - | - | 53 | - | -
O=C(O)c1ccc(S(=O)(=O)NC2CCCCC2)cc1 | - | - | - | - | -
Cc1ccc(Cn2ccc(=O)c(OCc3c(Cl)cccc3Cl)c2C)cc1 | - | - | 65.0 | - | -
COc1ccc(NC(=O)CCN2C(=O)c3ccccc3S2(=O)=O)cc1 | - | - | - | - | -
Cn1c(=O)c2c(nc(CN3CCN(c4ccc(F)cc4)CC3)n2Cc2ccccc2F)n(C)c1=O | - | - | - | - | -
O=S(=O)(Nc1nc2ccccc2nc1NCc1ccco1)c1ccccc1 | 97.5 | - | - | - | -
CCN(CC)C(=O)C1CCCN(Cc2ccc3c(c2)OCO3)C1 (stereo not drawn) | - | - | - | - | -
CCOCC(O)CS(=O)(=O)c1ccccn1 (stereo not drawn) | - | - | - | - | -
O=C(OCCN1CCCCC1)c1ccc(O)cc1 | - | - | - | - | -
CCc1ccc(-c2nc(CSCC(=O)NCCCN3CCCC3=O)c(C)o2)cc1 | 88 | - | - | - | -
CN(C)CCCNC(=O)CC(c1ccccc1)c1ccccc1O (stereo not drawn) | - | - | - | - | -
COc1ccc(C(CNC(=O)c2cccc(Br)c2)N2CCCC2)cc1 (stereo not drawn) | - | - | - | - | -
Cc1c(C(=O)Nc2ccncc2)oc2ccccc12 | 53.0 | - | 97.9 | - | -
CCCc1noc2c1/C(=N\O)CC(CC(C)SCC)C2 (stereo not drawn) | 98.0 | - | 72.6 | - | -
COC(=O)C(Nc1ccccc1Cl)(c1cc(C)c(O)c(C)c1)C(F)(F)F (stereo not drawn) | 99 | - | 100 | - | -
Cc1ccc(-c2cc(C(=O)NCc3ccco3)c3ccccc3n2)s1 | - | - | - | - | -
CCCc1nc(SCC(=O)N2CCC(Cc3ccccc3)CC2)c2c(=O)n(C)c(=O)n(C)c2n1 | 95 | - | 66 | - | -
CCOc1ccc(/C(O)=C2/C(=O)C(=O)N(CCCn3ccnc3)C2c2cccs2)cc1Cl (stereo not drawn) | 70.2 | - | - | - | -
CCOC(=O)N1CCN(C(=O)c2cc3c(s2)-c2ccccc2OC3)CC1 | 54 | - | - | - | -
SMILES | CYP2C9 inh | CYP2C19 act | CYP2C19 inhib | CYP2C9 activ | PLAP act
Cc1cc(C)n2nc(CC(=O)NC3CCCCCC3)nc2n1 | - | - | - | - | -
O=P(O)(O)COc1ccccc1P(=O)(c1ccccc1)c1ccccc1 | - | - | - | - | -
COc1ccc(NC(=O)c2sc(SCc3ccccc3)nc2N)cc1 | - | - | - | - | -
O=C1c2oc3ccccc3c(=O)c2C(c2cccs2)N1CCCN1CCOCC1 (stereo not drawn) | - | - | - | - | -
Cc1ccccc1CN1CCN(CC(=O)NCc2ccccc2)C1=O | - | - | - | - | -
CC(C)=C1C2CCC1C1C(=O)N(NC(=O)COc3ccc(Cl)c(C)c3)C(=O)C21 (stereo not drawn) | - | - | - | - | -
